Data on 10 compounds can be found in PubChem BioAssay (NCI).

Assay [1] is described as follows: NCI Yeast Anticancer Drug Screen. Data for the rad50 strain (AID 155).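 Also: 0% = growth of vehicle-only cultures of the same strain.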 To be noted: S. cerevisiae rad50 strain growth inhibition, active compounds read high. The procedure, abridged: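 Compounds were tested on a yeast strain with an engineered DNA damage repair alteration; the reported value is growth inhibition normalised to vehicle treatment.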
The nature of assay [2]: NCI Yeast Anticancer Drug Screen. Data for the mec2-1 strain (AID 157). To be noted: S. cerevisiae mec2-1 strain, active compounds read high. The procedure, abridged:
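Strain: mec2-1 (DNA repair/cell cycle alteration). Compound exposure, then growth measured; inhibition expressed relative to vehicle.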

The nature of assay [3]: NCI Yeast Anticancer Drug Screen. Data for the sgs1 mgt1 strain (AID 161).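 Also: 0% = growth of cultures given vehicle only.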 To be noted: S. cerevisiae sgs1 mgt1 strain, active compounds read high. An outline of the steps:
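Genetically altered yeast, compound exposure, growth inhibition relative to vehicle.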

The nature of assay [4]: NCI Yeast Anticancer Drug Screen. Data for the cln2 rad14 strain (AID 165).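 Also: 0% = growth equal to vehicle treated cultures.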 To be noted: S. cerevisiae cln2 rad14 strain, active compounds read high. An outline of the steps:
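Compounds are applied to the cln2 rad14 yeast strain, and growth is then compared with that of vehicle-treated cultures to give inhibition.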

Assay [5] is described as follows: NCI Yeast Anticancer Drug Screen. Data for the bub3 strain (AID 167). To be noted: S. cerevisiae bub3 mutant strain, active compounds read high. An outline of the steps:
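Growth of a checkpoint-deficient yeast mutant is measured after compound exposure. Values represent inhibition relative to vehicle.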

A short description of assay [6]: NCI Yeast Anticancer Drug Screen. Data for the mlh1 rad18 strain (AID 175). To be noted: S. cerevisiae mlh1 rad18 strain growth inhibition, active compounds read high. The procedure, abridged: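 Read-out is yeast growth inhibition, calculated against vehicle-only controls. The compound was applied to a strain engineered with DNA damage repair alterations.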
The mark [7] stands for this setting: at 5.0 µM (retest, dose inferred, filed as 0.5).
The mark [8] stands for this setting: at 50.0 µM (retest, dose inferred, filed as 5.0).

This is part of a sample that, as a whole, favours compounds with a hit. Of some 79,000 tested, about 15% had one in any assay. Values without a mark were called inactive. Active and inactive are the calls of the source. Rule as the data show it: active = growth inhibition above about 70%; inactive = the rest.

For the compound `NC(=O)NC(=O)N/N=C/c1ccc([N+](=O)[O-])o1`, the growth inhibition in assay [1] (setting [7]) was 2%; in assay [1] (setting [8]), 25%; in assay [1] (at 50.0 µM), 74.8% (active); in assay [2] (setting [7]), 1%; in assay [2] (setting [8]), 20%; in assay [2] (at 50.0 µM), 22.9%. The growth inhibition was 5% in assay [3] (setting [7]); 27% in assay [3] (setting [8]); 68.2% in assay [3] (at 50.0 µM); -1% in assay [4] (setting [7]); 12% in assay [4] (setting [8]); 38% in assay [4] (at 50.0 µM). Besides, the growth inhibition is -5% in assay [5] (setting [7]); 17% in assay [5] (setting [8]); 27.2% in assay [5] (at 50.0 µM); 4% in assay [6] (setting [7]); 40% in assay [6] (setting [8]); 61.5% in assay [6] (at 50.0 µM).
For the compound `C/C=C/C=C1\C=Cc2c(C(=O)OC)coc(=O)c21`, the growth inhibition is -9% in assay [1] (setting [7]); 85% (active) in assay [1] (setting [8]); 92% (active) in assay [1] (at 50.0 µM); 14% in assay [2] (setting [7]); 91% (active) in assay [2] (setting [8]); 94.2% (active) in assay [2] (at 50.0 µM). The growth inhibition is 7% in assay [3] (setting [7]); 85% (active) in assay [3] (setting [8]); 76.3% (active) in assay [3] (at 50.0 µM); -9% in assay [4] (setting [7]); 76% (active) in assay [4] (setting [8]); 62.8% in assay [4] (at 50.0 µM). Moreover, the growth inhibition was 15% in assay [5] (setting [7]); 96% (active) in assay [5] (setting [8]); 94% (active) in assay [5] (at 50.0 µM); 14% in assay [6] (setting [7]); 97% (active) in assay [6] (setting [8]); 95% (active) in assay [6] (at 50.0 µM).
Take `C[Si](C)(C)C1=C([Si](C)(C)C)C(Cl)(Cl)C1=O`: the growth inhibition in assay [1] (setting [7]) was 10%; in assay [1] (setting [8]), 32%; in assay [1] (at 50.0 µM) it was 12%; in assay [2] (setting [7]), 12%; in assay [2] (setting [8]) it was 17%; in assay [2] (at 50.0 µM) it was 9.35%. Further, the growth inhibition is 20% in assay [3] (setting [7]); 49% in assay [3] (setting [8]); 72.2% (active) in assay [3] (at 50.0 µM); 6% in assay [4] (setting [7]); 40% in assay [4] (setting [8]); 45.5% in assay [4] (at 50.0 µM). The growth inhibition in assay [5] (setting [7]) was 16%; in assay [5] (setting [8]), 33%; in assay [5] (at 50.0 µM) it was 29.2%; in assay [6] (setting [7]) it was 18%; in assay [6] (setting [8]), 38%; in assay [6] (at 50.0 µM) it was 32.4%.
Turning to `COc1cc(C(c2cc3c(cc2OC(C)=O)OCO3)C(C(C)=O)C(C)=O)cc(OC)c1OC(C)=O` (stereo not given), the growth inhibition in assay [1] (setting [7]) is 7%; in assay [1] (setting [8]), 18%; in assay [1] (at 50.0 µM) it was 3.7%; in assay [2] (setting [7]) it was -4%; in assay [2] (setting [8]), 18%; in assay [2] (at 50.0 µM), 5%. Also, the growth inhibition was -5% in assay [3] (setting [7]); 0% in assay [3] (setting [8]); -18.9% in assay [3] (at 50.0 µM); -1% in assay [4] (setting [7]); 1% in assay [4] (setting [8]); -16.4% in assay [4] (at 50.0 µM). The growth inhibition was 8% in assay [5] (setting [7]); 13% in assay [5] (setting [8]); 8.75% in assay [5] (at 50.0 µM); 3% in assay [6] (setting [7]); 11% in assay [6] (setting [8]); -4.2% in assay [6] (at 50.0 µM).
Turning to `CC(C)NC(=O)OCc1c2c(n(C)c1COC(=O)NC(C)C)-c1ccccc1CC2`, the growth inhibition in assay [1] (setting [7]) was 77% (active); in assay [1] (setting [8]), 97% (active); in assay [1] (at 50.0 µM), 98.2% (active); in assay [2] (setting [7]), 14%; in assay [2] (setting [8]) it was 98% (active); in assay [2] (at 50.0 µM), 98.6% (active). In addition, the growth inhibition is 13% in assay [3] (setting [7]); 97% (active) in assay [3] (setting [8]); 98.4% (active) in assay [3] (at 50.0 µM); -5% in assay [4] (setting [7]); 97% (active) in assay [4] (setting [8]); 97.8% (active) in assay [4] (at 50.0 µM). Moreover, the growth inhibition in assay [5] (setting [7]) was 4%; in assay [5] (setting [8]), 98% (active); in assay [5] (at 50.0 µM) it was 97.6% (active); in assay [6] (setting [7]) it was 26%; in assay [6] (setting [8]) it was 96% (active); in assay [6] (at 50.0 µM), 98.2% (active).
As for `CC1(C)CCC2(CC1)CC(=O)OC(=O)C2`, the growth inhibition is -159% in assay [1] (setting [7]); -162% in assay [1] (setting [8]); -3.9% in assay [1] (at 50.0 µM); -50% in assay [2] (setting [7]); -54% in assay [2] (setting [8]); 18.5% in assay [2] (at 50.0 µM). The growth inhibition is -64% in assay [3] (setting [7]); -62% in assay [3] (setting [8]); 6.6% in assay [3] (at 50.0 µM); -59% in assay [4] (setting [7]); -59% in assay [4] (setting [8]); 27.8% in assay [4] (at 50.0 µM). Besides, the growth inhibition in assay [5] (setting [7]) was -71%; in assay [5] (setting [8]) it was -82%; in assay [5] (at 50.0 µM), -3.4%; in assay [6] (setting [7]), -145%; in assay [6] (setting [8]), -117%; in assay [6] (at 50.0 µM), 3.95%.
Turning to `CC1=CC(O)(c2ccc(-c3ccccc3Cl)cc2)OC1=O` (stereo not given), the growth inhibition in assay [1] (setting [7]) was -8%; in assay [1] (setting [8]) it was 90% (active); in assay [1] (at 50.0 µM), 90.2% (active); in assay [2] (setting [7]), 0%; in assay [2] (setting [8]), 96% (active); in assay [2] (at 50.0 µM) it was 94.8% (active). The growth inhibition was -1% in assay [3] (setting [7]); 88% (active) in assay [3] (setting [8]); 92.1% (active) in assay [3] (at 50.0 µM); -19% in assay [4] (setting [7]); 87% (active) in assay [4] (setting [8]); 90.9% (active) in assay [4] (at 50.0 µM). Further, the growth inhibition was -11% in assay [5] (setting [7]); 95% (active) in assay [5] (setting [8]); 89.3% (active) in assay [5] (at 50.0 µM); -9% in assay [6] (setting [7]); 94% (active) in assay [6] (setting [8]); 96.3% (active) in assay [6] (at 50.0 µM).
As to `O=[N+]([O-])c1ccc(O)c(/C=N\NC(=S)Nc2ccc3cn[nH]c3c2)c1`, the growth inhibition is -2% in assay [1] (setting [7]); 33% in assay [1] (setting [8]); 74.3% (active) in assay [1] (at 50.0 µM); 1% in assay [2] (setting [7]); 20% in assay [2] (setting [8]); 47.2% in assay [2] (at 50.0 µM). The growth inhibition in assay [3] (setting [7]) is 11%; in assay [3] (setting [8]), 37%; in assay [3] (at 50.0 µM), 41.2%; in assay [4] (setting [7]), -17%; in assay [4] (setting [8]) it was 37%; in assay [4] (at 50.0 µM), 32.6%. Besides, the growth inhibition in assay [5] (setting [7]) is -2%; in assay [5] (setting [8]) it was 52%; in assay [5] (at 50.0 µM) it was 49.1%; in assay [6] (setting [7]), 12%; in assay [6] (setting [8]), 41%; in assay [6] (at 50.0 µM), 30.8%.
Turning to `CC(C)C(OC(=O)c1ccc(NCC2=CC(=O)C=CC2=O)cc1)C(C)C`, the growth inhibition in assay [1] (setting [7]) is 22%; in assay [1] (setting [8]) it was 37%; in assay [1] (at 50.0 µM), 17%; in assay [2] (setting [7]) it was 15%; in assay [2] (setting [8]), 40%; in assay [2] (at 50.0 µM), 11.3%. Besides, the growth inhibition in assay [3] (setting [7]) is 23%; in assay [3] (setting [8]), 53%; in assay [3] (at 50.0 µM), 73% (active); in assay [4] (setting [7]) it was 21%; in assay [4] (setting [8]), 32%; in assay [4] (at 50.0 µM), 73.8% (active). The growth inhibition was 27% in assay [5] (setting [7]); 61% in assay [5] (setting [8]); 70.5% (active) in assay [5] (at 50.0 µM); 17% in assay [6] (setting [7]); 44% in assay [6] (setting [8]); -10.4% in assay [6] (at 50.0 µM).
Take `CN(C(=O)c1cccs1)C(=S)N1CCN(c2ccccc2)CC1`: the growth inhibition is -26% in assay [1] (setting [7]); 66% in assay [1] (setting [8]); 79.8% (active) in assay [1] (at 50.0 µM); 6% in assay [2] (setting [7]); 68% in assay [2] (setting [8]); 67% in assay [2] (at 50.0 µM). Moreover, the growth inhibition was -2% in assay [3] (setting [7]); 70% (active) in assay [3] (setting [8]); 84.8% (active) in assay [3] (at 50.0 µM); -8% in assay [4] (setting [7]); 56% in assay [4] (setting [8]); 49.9% in assay [4] (at 50.0 µM). Further, the growth inhibition in assay [5] (setting [7]) is -14%; in assay [5] (setting [8]), 83% (active); in assay [5] (at 50.0 µM), 61.3%; in assay [6] (setting [7]), -18%; in assay [6] (setting [8]) it was 90% (active); in assay [6] (at 50.0 µM), 67.2%.
